High-throughput results deposited in PubChem BioAssay by National Center for Advancing Translational Sciences (NCATS).
Cruzain Triton: cruzain (T. cruzi) inhibition with detergent. P25779. purified cruzain, Z-FR-AMC fluorescence, 0.01% Triton. Potency, µM, for the others: max response, negative = inhibition, usual class: inhibitors. actives 0.43% (n = 200,000). AID 1478;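 further: plate controls were neutral wells for no effect and buffer without enzyme for full effect; nearly all actives have a fitted effect of over 40% in size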
Target sequence (P25779 123-467 limits assumed): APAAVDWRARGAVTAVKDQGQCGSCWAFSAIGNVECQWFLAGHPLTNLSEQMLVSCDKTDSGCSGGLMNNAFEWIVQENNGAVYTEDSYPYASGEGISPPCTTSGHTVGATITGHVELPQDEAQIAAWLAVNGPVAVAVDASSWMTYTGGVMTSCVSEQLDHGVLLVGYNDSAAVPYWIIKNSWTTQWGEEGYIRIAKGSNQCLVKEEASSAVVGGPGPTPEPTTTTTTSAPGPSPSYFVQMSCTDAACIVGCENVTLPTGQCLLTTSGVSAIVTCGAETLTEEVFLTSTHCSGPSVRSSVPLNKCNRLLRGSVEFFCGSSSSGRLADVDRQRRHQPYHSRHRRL
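In this qHTS format, compounds are incubated with 1.5 nM cruzain for 15 min at room temperature before 2 uM Z-FR-AMC is added. Release of AMC is followed at 360/450 nm, and progress is taken as the 60 s fluorescence difference.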
Cruzain noTriton: cruzain (T. cruzi) inhibition without detergent; P25779; purified cruzain, Z-FR-AMC fluorescence, no detergent; Potency, µM, inactives show max response, negative = inhibition, hits mostly inhibitors; actives 2.3% (n = 200,000);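 further: plate controls were enzyme without inhibitor for no effect and buffer without enzyme for full effect; nearly all actives have a fitted effect of over 40% in size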
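Detergent-free condition (0.00005% Triton X-100) in acetate buffer pH 5.5 with DTT. 1.5 nM enzyme and compound were pre-mixed 15 min, then 2 uM Z-FR-AMC substrate added; reaction progress from fluorescence change between first and third reads (60 s).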
FBPA Giardia inh: inhibitors of Giardia lamblia fructose-1,6-bisphosphate aldolase | AID 2451 | actives 0.71% (n = 290,000) | purified Giardia FBPA | Potency, µM (top dose mostly 59.6 µM), inactives show at the top dose activity, negative = inhibition, hits mostly inhibitors | A8B2U2; further: nearly all actives have a fitted effect of over 55% in size
Target sequence (A8B2U2 whole entry, looked up): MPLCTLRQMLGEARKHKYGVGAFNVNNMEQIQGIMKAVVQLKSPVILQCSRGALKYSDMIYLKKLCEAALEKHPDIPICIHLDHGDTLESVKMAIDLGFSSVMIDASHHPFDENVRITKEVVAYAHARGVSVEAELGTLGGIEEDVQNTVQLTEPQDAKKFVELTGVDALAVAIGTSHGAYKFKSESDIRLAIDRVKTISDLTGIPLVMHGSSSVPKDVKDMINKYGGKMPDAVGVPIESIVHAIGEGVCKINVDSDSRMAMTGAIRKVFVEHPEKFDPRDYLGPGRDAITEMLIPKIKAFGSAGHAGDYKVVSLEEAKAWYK
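Giardia FBPA (40 nM reagent) was preincubated 10 min at RT with compound (up to 57.5 uM final), then substrate plus GAPDH/TPI/NAD/arsenate coupling system with diaphorase/resazurin was added; resorufin fluorescence (525/598 nm) was read after 20 min.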
Active calls of the source: *; ? = inconclusive; . = not tested or not shown; [ ] = dose if it differs, or a comment. Only a selection was taken, and hits are over-represented in it overall. The call rests on the fitted dose curve; in most records, active means well fitted curve in the direction sought with a large enough effect; inconclusive means small, poorly fitted or top-dose-only effect, or another doubt; inactive means no such curve, though single readings can be large; an effect the other way counts as inactive or inconclusive. Unless noted, on the % scale 0 is the no-effect control and ±100 the full control effect; potency means the concentration at half of the fitted maximal effect.

SMILES	Cruzain Triton	Cruzain noTriton	FBPA Giardia inh
O=C1C=C(NCc2ccccc2)c2ccccc2C1=O	.	.	1.26µM*
COc1cccc(C(=O)Nc2cccc(C(=O)OCc3cc(=O)n4nc(C5CC5)sc4n3)c2)c1	0.2%	-4.5%	.
Cc1ccc(N2C(=O)CS(=O)(=O)C23C(=O)N(Cc2ccccc2F)c2ccccc23)cc1Cl (stereo not given)	-4.6%	1.26µM*	.
COC(=O)c1c(NC(=O)C2CC2)sc2c1CCN(C(C)=O)C2	-2.2%	-15.1%	-3.4%
CCOC(=O)c1ccc(NC(=O)CCc2nc3cccnc3n2Cc2cccs2)cc1	-3.0%	?	.
C/C(=N/NC(=O)c1ccccn1)c1ccncc1	.	.	-5.8%
O=C(Nc1cccc(-c2nc3ccccc3o2)c1)c1cc([N+](=O)[O-])ccc1N1CCOCC1	-3.7%	?	.
Cc1ccc(NC(=O)c2ccc(CNS(=O)(=O)c3ccc4c(c3)C(C)(C)C(=O)N4C)cc2)cc1F	-5.4%	8.8%	.
COc1c(O)cc2oc3cc(O)c(CC=C(C)C)c(O)c3c(=O)c2c1CC=C(C)C	1.8%	?	-4.6%
O=c1c(Oc2ccccc2F)coc2cc(OCc3cnn(-c4ccccc4)c3)ccc12	-3.7%	-29.1%	1.6%
COc1ccc2[nH]c(=O)c(CN(CCO)S(=O)(=O)c3c(C)ccc4nsnc34)cc2c1	-4.0%	-4.4%	-3.4%
CCCc1nn2c(=O)cc(COC(=O)c3ccc(NC(=O)c4cccs4)cc3)nc2s1	1.2%	25.7%	.
O=C1Nc2ccc(NS(=O)(=O)c3cccs3)c3cccc1c23	-2.6%	-4.2%	8.89µM*
O=C(Nc1ccc(Cl)cc1)Nc1ccc2c(c1)N1CCN=C1S2	?	31.6µM*	-5.2%
O=c1ccc2ccc(O)c(O)c2o1	-7.1%	-2.5%	9.98µM*
CCc1ccc(NC(=O)CSc2nnc(COc3ccc4c(c3)CCCC4)o2)cc1	5.0%	15.8µM*	2.2%
COc1cccc(CNC(=O)CSc2ncc(S(=O)(=O)c3ccc(Br)cc3)c(=O)[nH]2)c1	-6.3%	12.9%	.
COc1ccc2nc(NC(=O)c3ccc(S(=O)(=O)N4CCCC(C)C4)cc3)sc2c1 (stereo not given)	-0.7%	-8.7%	.
O=C(NC(=S)Nc1ccccc1C(=O)O)c1cncc(Br)c1	.	.	9.4%
Cc1ccc(/C=C2\SC(N3CCN(C(c4ccccc4)c4ccccc4)CC3)=NC2=O)o1	-11.7%	7.94µM*	?
O=c1c(O)cc(C2Oc3cc(O)cc(O)c3CC2O)cc2c(C3Oc4cc(O)cc(O)c4CC3O)cc(O)c(O)c12 (stereo not given)	25.1µM*	-22.3%	0.889µM*
Cc1[nH]c2ccccc2c1C(c1ccccn1)c1c(C)[nH]c2ccccc12	-3.3%	6.2%	?
COc1ccc(OC)c2c1C(=O)c1ccccc1C2=O	-4.6%	1.7%	?
N#C/C(C(=O)NCCc1ccccc1)=C1/N=C(NC(=O)c2cccs2)c2ccccc21	-6.2%	3.98µM*	-4.5%
CCOC(=O)c1cccnc1SCC(=O)Nc1ccc(C)cc1C	0.7%	4.6%	.
SMILES	Cruzain Triton	Cruzain noTriton	FBPA Giardia inh
O=C(CNC(=O)c1ccccc1)OCC(=O)N1c2ccccc2Sc2ccccc21	10µM*	10µM*	3.0%
C=C(C)c1ccccc1 (tested in a mixture with another compound)	2.4%	-25.1%	.
CCOC(=O)c1c(NC(=S)Nc2ccccc2)sc2c1CCCCC2	-4.7%	-14.9%	2.5%
Cc1cc(-c2nnc3n2N=C(c2ccc(-c4ccccc4)cc2)CS3)n[nH]1	-10.3%	25.1µM*	-0.2%
CCc1ccc(-c2nc(CN3CCCC(C(=O)N4CCN(c5cc(Cl)ccc5C)CC4)C3)c(C)o2)cc1 (stereo not given)	-1.4%	18.4%	.
Cc1nn(-c2ccc3nnc(C)n3n2)c(C)c1CCC(=O)Nc1ccc(OC(F)(F)F)cc1	-0.5%	-7.5%	.
Cc1ccc(/C=C/c2onc(C)c2S(=O)(=O)N2CCC(C(=O)N3CCOc4ccccc43)CC2)cc1	-3.0%	-28.3%	.
CC(Sc1nnc(Nc2ccccc2)s1)C(=O)Nc1nc(-c2ccccc2)cs1 (stereo not given)	.	.	-2.6%
COc1ccc(C2c3c(-c4ccccc4O)n[nH]c3C(=O)N2CCc2ccc(OC)c(OC)c2)cc1 (stereo not given)	-5.0%	5.9%	0.2%
CCCCOC(=O)c1c(C)oc2c1cc(NS(=O)(=O)c1cc(OC)ccc1OC)c1ccccc12	-1.3%	12.6µM*	.
CO[C@@H]1COC(=O)[C@@H](CCSC)NC(=O)C/C=C\[C@@H](C)COC(=O)CCC[C@H]1C	.	.	1.0%[12.9 µM]
CC1=NN(c2ccccc2)C(=O)C1N=Nc1ccc(N)cc1 (stereo not given)	-8.3%	?	?
N#CC(=C(\N)Sc1ccccc1N)/C(C#N)=C(/N)Sc1ccccc1N	-6.4%	-23.8%	-6.7%
Cc1cc(C(=O)CSc2nc3ccccc3n2CCC#N)c(C)n1Cc1cccs1	2.2%	15.8µM*	-6.2%
Cc1ccc(NC(=O)Cn2c(-c3nonc3N)nc3ccccc32)cc1C	7.08µM*	3.98µM*	.
CN(N=O)c1ccc(/C=C\c2ccnc3ccccc23)cc1	-6.6%	-4.3%	.
CN(C)C=O	6.4%	7.5%	.
Cc1cccc(NC(=O)CCOc2ccccc2)c1C	.	.	1.3%
COc1cc(C(=O)ON=C2C3CC4CC(C3)CC2C4)cc(OC)c1OC	.	.	7.6%
CCOc1ccc(/C=C/C(=O)Oc2ccc(OC)cc2)cc1	.	.	6.4%
CC1(C)[C@@H]2CC[C@]1(C)CN(CCC[N+](C)(C)C)C2	3.1%	-6.5%	.
CCC[C@@H]1CC(C(=O)NC(C2O[C@H](SC)C(OP(=O)(O)O)[C@H](O)[C@H]2O)[C@H](C)Cl)N(C)C1 (stereo not given in full)	.	.	4.5%
COc1ccc(C2c3c(-c4ccccc4O)n[nH]c3C(=O)N2CCc2ccccc2)cc1 (stereo not given)	-10.1%	31.6µM*	.
Cc1ccc(Cn2c(CNS(=O)(=O)c3cccc([N+](=O)[O-])c3)nc3cccnc32)cc1	-3.9%	-2.7%	.
Cc1[nH]c2ccc(O)cc2c1CCN	1.5%	7.6%	3.54µM*
SMILES	Cruzain Triton	Cruzain noTriton	FBPA Giardia inh
Cc1ccc(-n2c(=O)c3oc4ccccc4c3n(CC(=O)Nc3ccc(F)c(Cl)c3)c2=O)cc1C	-2.9%	10µM*	.
CC[C@@H]1C(c2cccc(C)c2)=NN(c2ccc(Br)cc2)[C@H]1C(=O)N1CCOC1=O	0.0%	?	-8.1%
CC(Sc1nnc(NCc2ccccc2)s1)C(=O)Nc1ccc2c(c1)C(=O)c1ccccc1C2=O (stereo not given)	-9.1%	31.6µM*	-0.9%
Cc1cc(C)cc(NS(=O)(=O)c2ccc(NC(=S)NC(=O)c3ccc(Br)o3)cc2)c1	-0.2%	?	-24.4%
N#Cc1c(N)sc(=S)c2c1CCCCC2	-19.1%	-14.6%	10µM*
COC(=O)c1c(NC(=O)C2CC2)sc(C(=O)Nc2ccccc2)c1C	.	.	-3.5%
CCOC(=O)CC1C(=O)NCCN1C(=O)c1cc2c(=O)n3cccc(C)c3nc2s1 (stereo not given)	-18.6%	8.4%	-3.1%
CC[C@H](C)[C@H](NC(=O)[C@H](C)NC(=O)[C@H](Cc1cnc[nH]1)NC(=O)[C@@H]1CCCN1C(=O)CNC(=O)[C@H](CC(C)C)NC(=O)[C@H](CC(C)C)NC(=O)[C@H](Cc1ccc(O)cc1)NC(=O)CNC(=O)[C@H](C)NC(=O)[C@H](CO)NC(=O)[C@H](CC(N)=O)NC(=O)[C@H](CC(C)C)NC(=O)[C@@H](NC(=O)[C@H](Cc1c[nH]c2ccccc12)NC(=O)CN)[C@@H](C)O)C(=O)O	.	.	-0.2%
